Source: the supplement of paper PMC4466140

Each binder was assayed against AgAbp1 (assay: SPOT peptide array binding signal intensity (averaged, normalized) (arbitrary units (background-subtracted, floor 0; scale differs between SH3 domains)); higher = stronger binding of the SH3 domain to the peptide).
How it was run: (§1)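 Cellulose membranes carried synthetic 15-mer peptides with cysteines swapped for serines. These were incubated overnight at 4°C with 10 μg/ml of GST-fused SH3 domains from four yeast species in TBS-based blocking buffer. Binding signal, detected with anti-GST antibody and quantified in Genespotter, is the normalized, background-subtracted spot intensity averaged over replicates, in arbitrary units specific to each domain.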

| Binder | SPOT peptide array binding signal intensity |
| --- | --- |
| NTMKKRPAPPSLPSL | 93 |

Each binder was assayed against AgBbc1 in the same assay as above.
How it was run: as §1

| Binder | SPOT peptide array binding signal intensity |
| --- | --- |
| NTMKKRPAPPSLPSL | 21 |

What follows are binders tested against AgBem1-D1 in the same assay as above.
How it was run: as §1

| Binder | SPOT peptide array binding signal intensity |
| --- | --- |
| NTMKKRPAPPSLPSL | 405 |

These binders were tested against AgBzz1-D1 in the same assay as above.
How it was run: as §1

| Binder | SPOT peptide array binding signal intensity |
| --- | --- |
| NTMKKRPAPPSLPSL | 152 |

The binders below were run against AgBzz1-D2 in the same assay as above.
How it was run: as §1

| Binder | SPOT peptide array binding signal intensity |
| --- | --- |
| NTMKKRPAPPSLPSL | 240 |

These binders were tested against AgCyk3 in the same assay as above.
How it was run: as §1

| Binder | SPOT peptide array binding signal intensity |
| --- | --- |
| NTMKKRPAPPSLPSL | ≤ 0 |

The binders below were run against AgFus1 in the same assay as above.
How it was run: as §1

| Binder | SPOT peptide array binding signal intensity |
| --- | --- |
| NTMKKRPAPPSLPSL | 375 |

What follows are binders tested against AgHof1 in the same assay as above.
How it was run: as §1

| Binder | SPOT peptide array binding signal intensity |
| --- | --- |
| NTMKKRPAPPSLPSL | 286 |

What follows are binders tested against AgHse1 in the same assay as above.
How it was run: as §1

| Binder | SPOT peptide array binding signal intensity |
| --- | --- |
| NTMKKRPAPPSLPSL | 641 |

These binders were tested against AgLsb1 in the same assay as above.
How it was run: as §1

| Binder | SPOT peptide array binding signal intensity |
| --- | --- |
| NTMKKRPAPPSLPSL | 15.5 |

The binders below were run against AgLsb4 in the same assay as above.
How it was run: as §1

| Binder | SPOT peptide array binding signal intensity |
| --- | --- |
| NTMKKRPAPPSLPSL | 61.5 |

These binders were tested against AgMyo5 in the same assay as above.
How it was run: as §1

| Binder | SPOT peptide array binding signal intensity |
| --- | --- |
| NTMKKRPAPPSLPSL | 66.5 |

Each binder was assayed against AgNbp2 in the same assay as above.
How it was run: as §1

| Binder | SPOT peptide array binding signal intensity |
| --- | --- |
| NTMKKRPAPPSLPSL | 384 |

What follows are binders tested against AgRvs167 in the same assay as above.
How it was run: as §1

| Binder | SPOT peptide array binding signal intensity |
| --- | --- |
| NTMKKRPAPPSLPSL | 3.33 |

Each binder was assayed against AgSho1 in the same assay as above.
How it was run: as §1

| Binder | SPOT peptide array binding signal intensity |
| --- | --- |
| NTMKKRPAPPSLPSL | 496 |

These binders were tested against AgSla1-D1-D2 in the same assay as above.
How it was run: as §1

| Binder | SPOT peptide array binding signal intensity |
| --- | --- |
| NTMKKRPAPPSLPSL | 114 |

Each binder was assayed against AgSla1-D3 in the same assay as above.
How it was run: as §1

| Binder | SPOT peptide array binding signal intensity |
| --- | --- |
| NTMKKRPAPPSLPSL | 59.8 |

These binders were tested against CaAbp1-D1 in the same assay as above.
How it was run: as §1

| Binder | SPOT peptide array binding signal intensity |
| --- | --- |
| NTMKKRPAPPSLPSL | 1570 |

Each binder was assayed against CaAbp1-D2 in the same assay as above.
How it was run: as §1

| Binder | SPOT peptide array binding signal intensity |
| --- | --- |
| NTMKKRPAPPSLPSL | 892 |

Each binder was assayed against CaBbc1 in the same assay as above.
How it was run: as §1

| Binder | SPOT peptide array binding signal intensity |
| --- | --- |
| NTMKKRPAPPSLPSL | 151 |

What follows are binders tested against CaBem1-D1 in the same assay as above.
How it was run: as §1

| Binder | SPOT peptide array binding signal intensity |
| --- | --- |
| NTMKKRPAPPSLPSL | 279 |

What follows are binders tested against CaBzz1-D1 in the same assay as above.
How it was run: as §1

| Binder | SPOT peptide array binding signal intensity |
| --- | --- |
| NTMKKRPAPPSLPSL | 2650 |

Each binder was assayed against CaBzz1-D2 in the same assay as above.
How it was run: as §1

| Binder | SPOT peptide array binding signal intensity |
| --- | --- |
| NTMKKRPAPPSLPSL | 952 |

What follows are binders tested against CaCyk3 in the same assay as above.
How it was run: as §1

| Binder | SPOT peptide array binding signal intensity |
| --- | --- |
| NTMKKRPAPPSLPSL | 13.5 |

What follows are binders tested against CaFus1 in the same assay as above.
How it was run: as §1

| Binder | SPOT peptide array binding signal intensity |
| --- | --- |
| NTMKKRPAPPSLPSL | 1380 |

Each binder was assayed against CaHof1 in the same assay as above.
How it was run: as §1

| Binder | SPOT peptide array binding signal intensity |
| --- | --- |
| NTMKKRPAPPSLPSL | 0.5 |

The binders below were run against CaHse1 in the same assay as above.
How it was run: as §1

| Binder | SPOT peptide array binding signal intensity |
| --- | --- |
| NTMKKRPAPPSLPSL | 262 |

Each binder was assayed against CaLsb1 in the same assay as above.
How it was run: as §1

| Binder | SPOT peptide array binding signal intensity |
| --- | --- |
| NTMKKRPAPPSLPSL | 6 |

What follows are binders tested against CaLsb4 in the same assay as above.
How it was run: as §1

| Binder | SPOT peptide array binding signal intensity |
| --- | --- |
| NTMKKRPAPPSLPSL | 589 |

Each binder was assayed against CaMyo5 in the same assay as above.
How it was run: as §1

| Binder | SPOT peptide array binding signal intensity |
| --- | --- |
| NTMKKRPAPPSLPSL | 137 |

Each binder was assayed against CaNbp2 in the same assay as above.
How it was run: as §1

| Binder | SPOT peptide array binding signal intensity |
| --- | --- |
| NTMKKRPAPPSLPSL | 1280 |

The binders below were run against CaRvs167 in the same assay as above.
How it was run: as §1

| Binder | SPOT peptide array binding signal intensity |
| --- | --- |
| NTMKKRPAPPSLPSL | 89 |

The binders below were run against CaRvs167-3 in the same assay as above.
How it was run: as §1

| Binder | SPOT peptide array binding signal intensity |
| --- | --- |
| NTMKKRPAPPSLPSL | 1.25 |

Each binder was assayed against CaSho1 in the same assay as above.
How it was run: as §1

| Binder | SPOT peptide array binding signal intensity |
| --- | --- |
| NTMKKRPAPPSLPSL | 1700 |

These binders were tested against CaSla1-D1-D2 in the same assay as above.
How it was run: as §1

| Binder | SPOT peptide array binding signal intensity |
| --- | --- |
| NTMKKRPAPPSLPSL | 648 |

These binders were tested against CaSla1-D3 in the same assay as above.
How it was run: as §1

| Binder | SPOT peptide array binding signal intensity |
| --- | --- |
| NTMKKRPAPPSLPSL | 246 |

What follows are binders tested against ScAbp1 in the same assay as above.
How it was run: as §1

| Binder | SPOT peptide array binding signal intensity |
| --- | --- |
| NTMKKRPAPPSLPSL | 30 |

These binders were tested against ScBbc1 in the same assay as above.
How it was run: as §1

| Binder | SPOT peptide array binding signal intensity |
| --- | --- |
| NTMKKRPAPPSLPSL | 4.5 |

What follows are binders tested against ScBem1-D1 in the same assay as above.
How it was run: as §1

| Binder | SPOT peptide array binding signal intensity |
| --- | --- |
| NTMKKRPAPPSLPSL | 1 |

These binders were tested against ScBzz1-D1 in the same assay as above.
How it was run: as §1

| Binder | SPOT peptide array binding signal intensity |
| --- | --- |
| NTMKKRPAPPSLPSL | 134 |

What follows are binders tested against ScBzz1-D2 in the same assay as above.
How it was run: as §1

| Binder | SPOT peptide array binding signal intensity |
| --- | --- |
| NTMKKRPAPPSLPSL | 59 |

These binders were tested against ScCyk3 in the same assay as above.
How it was run: as §1

| Binder | SPOT peptide array binding signal intensity |
| --- | --- |
| NTMKKRPAPPSLPSL | 11 |

The binders below were run against ScFus1 in the same assay as above.
How it was run: as §1

| Binder | SPOT peptide array binding signal intensity |
| --- | --- |
| NTMKKRPAPPSLPSL | 457 |

What follows are binders tested against ScHof1 in the same assay as above.
How it was run: as §1

| Binder | SPOT peptide array binding signal intensity |
| --- | --- |
| NTMKKRPAPPSLPSL | 19.5 |

Each binder was assayed against ScHse1 in the same assay as above.
How it was run: as §1

| Binder | SPOT peptide array binding signal intensity |
| --- | --- |
| NTMKKRPAPPSLPSL | 1410 |

These binders were tested against ScLsb1 in the same assay as above.
How it was run: as §1

| Binder | SPOT peptide array binding signal intensity |
| --- | --- |
| NTMKKRPAPPSLPSL | 29.5 |

What follows are binders tested against ScLsb2 in the same assay as above.
How it was run: as §1

| Binder | SPOT peptide array binding signal intensity |
| --- | --- |
| NTMKKRPAPPSLPSL | ≤ 0 |

These binders were tested against ScLsb3 in the same assay as above.
How it was run: as §1

| Binder | SPOT peptide array binding signal intensity |
| --- | --- |
| NTMKKRPAPPSLPSL | 344 |

These binders were tested against ScLsb4 in the same assay as above.
How it was run: as §1

| Binder | SPOT peptide array binding signal intensity |
| --- | --- |
| NTMKKRPAPPSLPSL | 130 |

These binders were tested against ScMyo3 in the same assay as above.
How it was run: as §1

| Binder | SPOT peptide array binding signal intensity |
| --- | --- |
| NTMKKRPAPPSLPSL | 350 |

These binders were tested against ScMyo5 in the same assay as above.
How it was run: as §1

| Binder | SPOT peptide array binding signal intensity |
| --- | --- |
| NTMKKRPAPPSLPSL | 287 |

Each binder was assayed against ScNbp2 in the same assay as above.
How it was run: as §1

| Binder | SPOT peptide array binding signal intensity |
| --- | --- |
| NTMKKRPAPPSLPSL | 383 |

Each binder was assayed against ScPex13 in the same assay as above.
How it was run: as §1

| Binder | SPOT peptide array binding signal intensity |
| --- | --- |
| NTMKKRPAPPSLPSL | 310 |

The binders below were run against ScRvs167 in the same assay as above.
How it was run: as §1

| Binder | SPOT peptide array binding signal intensity |
| --- | --- |
| NTMKKRPAPPSLPSL | 64.5 |

Each binder was assayed against ScSho1 in the same assay as above.
How it was run: as §1

| Binder | SPOT peptide array binding signal intensity |
| --- | --- |
| NTMKKRPAPPSLPSL | 837 |

These binders were tested against ScSla1-D1-D2 in the same assay as above.
How it was run: as §1

| Binder | SPOT peptide array binding signal intensity |
| --- | --- |
| NTMKKRPAPPSLPSL | 234 |

Each binder was assayed against ScSla1-D3 in the same assay as above.
How it was run: as §1

| Binder | SPOT peptide array binding signal intensity |
| --- | --- |
| NTMKKRPAPPSLPSL | 521 |

Each binder was assayed against SpAbp1-D1 in the same assay as above.
How it was run: as §1

| Binder | SPOT peptide array binding signal intensity |
| --- | --- |
| NTMKKRPAPPSLPSL | 78.5 |

What follows are binders tested against SpBbc1 in the same assay as above.
How it was run: as §1

| Binder | SPOT peptide array binding signal intensity |
| --- | --- |
| NTMKKRPAPPSLPSL | 3 |

The binders below were run against SpBzz1-D1 in the same assay as above.
How it was run: as §1

| Binder | SPOT peptide array binding signal intensity |
| --- | --- |
| NTMKKRPAPPSLPSL | 1170 |
